# Test results taken from PubChem BioAssay (NCATS).
# Unmarked numbers belong to inactive results. Records with an inconclusive call do not appear. Active and inactive are the calls of the source. Unless noted, calls come from the whole dose curve; as a rule, active = well fitted inhibition curve with a large enough effect; inconclusive = small, poorly fitted or top-dose-only effect; inactive = flat fitted curve, though single readings scatter.
# Columns and labels:
# [1] = Drug repurposing screens with cells derived from glioblastoma tumor samples (AID 1345199); conditions: GBM patient neurospheres viability, ATP luminescence, 48 h; note: nearly all actives have a fitted effect of over 40% in size; note: potency is the fitted concentration of half-maximal effect; for activity, negative = cell killing: % is set by controls: 0 for no effect and ±100 for the full control effect
# Procedure, shortened: (§1)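 Primary testing used CD133+ neurospheres from four GBM patients, seven concentrations, 48 h exposure and ATP-based viability; confirmation added three slower-growing patient lines.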
# astro = control astrocytes; assay: as above; conditions: viability, ATP luminescence, 48 h; series mostly up to 45.9 µM
# Procedure, shortened: as §1
# [2] = molecular target: Nuclear receptor subfamily 1 group I member 2 (Rattus norvegicus) (UniProt Q9R1A7); assay: qHTS assay for small molecule activators of the rat pregnane X receptor (rPXR) signaling pathway (AID 651751; call rule not given here; note: 0% is about no effect); conditions: rPXR reporter cells, luciferase (One-Glo), 24 h
# Chain of Nuclear receptor subfamily 1 group I member 2 (Rattus norvegicus) (Q9R1A7 whole entry, looked up): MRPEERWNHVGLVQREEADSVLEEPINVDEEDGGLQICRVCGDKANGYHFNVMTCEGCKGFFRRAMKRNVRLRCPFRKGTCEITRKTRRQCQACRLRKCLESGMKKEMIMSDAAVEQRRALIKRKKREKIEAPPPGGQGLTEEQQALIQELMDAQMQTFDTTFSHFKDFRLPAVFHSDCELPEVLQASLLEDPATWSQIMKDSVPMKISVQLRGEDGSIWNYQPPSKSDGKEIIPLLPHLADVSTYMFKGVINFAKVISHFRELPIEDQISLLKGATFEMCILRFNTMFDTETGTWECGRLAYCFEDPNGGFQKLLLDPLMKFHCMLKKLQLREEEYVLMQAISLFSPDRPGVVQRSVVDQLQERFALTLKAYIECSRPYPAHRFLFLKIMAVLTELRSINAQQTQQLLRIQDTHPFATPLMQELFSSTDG
# [3] = at 45.9 µM (top of the series), tumour line B
# [4] = at 45.9 µM (top of the series), tumour line D
# [5] = at 46.1 µM (top of the series), tumour line C
compound,measurement,setting,value
C[C@@H]([C@H](O)c1ccccc1)N(C)C,"activity, negative = cell killing",[1]; [3],-6.97%
same,"activity, negative = cell killing",[1]; [4],-5.32%
same,Potency,astro,inactive
COC(=O)[C@@H]1[C@H]2CC[C@@H](C[C@H]1OC(=O)c1ccccc1)N2C,"activity, negative = cell killing",[1]; [3],-0.119%
same,"activity, negative = cell killing",[1]; [4],4.05%
same,"activity, negative = cell killing",[1]; [5],-3.81%
same,Potency,astro,inactive
C[N+]1(C)[C@@H]2CC[C@H]1CC(OC(=O)c1c[nH]c3ccccc13)C2 (stereo partly specified),"activity, negative = cell killing",[1]; [3],-23.1%
same,"activity, negative = cell killing",[1]; [5],-27.7%
same,Potency,astro,inactive
C[C@H]1CCC[C@H](O)CCCCCc2cc(O)cc(O)c2C(=O)O1,"activity, negative = cell killing",[1]; [5],1.42%
same,Potency,[1]; tumour line A,12.6 µM (active)
same,Potency,[1]; tumour line D,35.5 µM (active)
same,Potency,astro,inactive
same,max response,[2],-2.32%
CN1[C@@H]2CC[C@H]1CC(OC1c3ccccc3CCc3ccccc31)C2 (stereo partly specified),"activity, negative = cell killing","[1]; at 21.2 µM (top of the series), tumour line B",-28.8%
same,Potency,[1]; tumour line A,5.62 µM (active)
same,Potency,astro,inactive
O=C1OC2(c3cc(Br)c(O)cc3Oc3c2cc(Br)c(O)[c]3[Hg])c2ccccc21 (stereo unspecified),"activity, negative = cell killing","[1]; at 20 µM (top of the series), tumour line C",-9.78%
same,Potency,[1]; tumour line A,14.1 µM (active)
same,Potency,astro,inactive
